According to PubChem BioAssay (NCI):
The panel holds about 83,000 compounds, 20% with a hit somewhere; the sample as a whole holds those more often.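 For each line, cells grew in 96-well plates with the test compound present at a single concentration for 48 hours.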 Activity calls are given as the source filed them. How the source made its calls: active means growth percent below 10; inactive means the rest.

What follows are compounds tested on HS 578T breast (assay: NCI-60 one-dose screen, 48 h (100 = growth as untreated, 0 = no growth, -100 = all killed)). Settings: 10 µM unless noted.

Row | SMILES | growth
1 | Cc1nn(-c2ccccc2)c2ncnc(N/N=C/c3cccc(O)c3)c12 | 56.9% (inactive)
2 | C=C1CC[C@@H]2[C@]3(C)COC(c4ccccc4)O[C@@H]3CC[C@@]2(C)[C@@H]1C/C=C1/C(=O)OC[C@H]1O (stereo partly specified) | 101% (inactive)
3 | CN(C)CCNC(=O)c1ccc(-c2nc3ccc4[nH]ncc4c3c3c2CCC3)cc1 | -25% (active)
4 | Fc1ccc(-c2cc3nc(C(Cl)Cl)nc(-c4ccc(F)cc4)n3n2)cc1 | -1.86% (active)
5 | C=C(C=O)[C@@H]1CC[C@]2(C)[C@H](C(=O)C=C3[C@H]4C[C@](C)(C(=O)OC)CC[C@]4(C)CC[C@]32C)[C@@]1(C)CCC#N | -2.47% (active)
6 | CCc1ccc(SC2c3ccc(N(CC)CC)cc3Oc3nc(N)c(C#N)c(N)c32)cc1 (stereo unspecified) | 9.11% (active)
7 | CCOC(=O)C1=NNC(c2ccc(Cl)cc2)C1C(=O)N1C(=S)NC(=O)C1CC(C)C (stereo unspecified) | 98.6% (inactive)
8 | C#CCn1cccc1CNc1ccc(OC)cc1 | -40% (active)
9 | NC(N)=Nc1ccc(Oc2cccc(NC(N)=Nc3ccc(Br)cc3)c2)cn1 | 44.2% (inactive)
10 | CC1(C)CC[C@]2(CN)CC[C@]3(C)C(=CC[C@@H]4[C@@]5(C)CCCNC(C)(C)[C@@H]5CC[C@]43C)[C@H]2C1 | 108% (inactive)
11 | O=C1C(c2ccccc2)=C(N2CCc3ccccc32)OC1(Cl)Cl | 66.3% (inactive)
12 | CC(=O)c1nnn(-c2c(C(=O)n3nc(C)cc3C)sc(=S)n2-c2ccccc2)c1C | 113% (inactive)
13 | COC(=O)C1(C)CCC[C@]2(C)[C@H]3C[C@H]4C(C(C)C)=C[C@]3(CC[C@@H]12)[C@H]1[C@@H]4[C@@H](OC(=O)c2ccco2)CC[C@@H]1OC(=O)c1ccco1 (stereo partly specified) | 110% (inactive)
14 | CC(=O)N1C(=S)NC(=O)C1CC(C)C (stereo unspecified) | 110% (inactive)
15 | C#Cc1ccc(C(=O)NCc2ccc(/C=C/C(=O)c3nccn3C)cc2)cc1 | 22.6% (inactive)
16 | Cn1ccnc1C(=O)/C=C/c1ccc(NC(=O)c2ccc(F)cc2)cc1 | 54.4% (inactive)
17 | O=C(O)c1ccc(-n2cc(CNc3cccc(Cl)c3)c(-c3ccc(F)cc3)n2)cc1 | 106% (inactive)
18 | CCC1=Cc2cc(OC)ccc2OC12C=Cc1cc(OC)ccc1O2 (stereo unspecified) | 15.3% (inactive)
19 | CCO/C=N/C1=C(C#N)C(c2ccc(OC)cc2)c2sc3c(C)cccc3c2O1 (stereo unspecified) | 16.6% (inactive)

Row | SMILES | growth
20 | COc1cccc(O)c1/C=C(/C)c1ccc2c(OC)cccc2[o+]1 | 110% (inactive)
21 | C#CCNC1CCC(c2csc(C#C)n2)=C1C (stereo unspecified) | 90.7% (inactive)
22 | CCO/C=N/C1=C(C#N)C(c2ccc(OC)cc2)c2sc3c(CC)cccc3c2O1 (stereo unspecified) | 18.2% (inactive)
23 | C=CCn1c(SCC(=O)Nc2ccc(C(=O)/C=C/c3ccc(Cl)cc3)cc2)nnc1-c1c[nH]c2ccccc12 | 91.5% (inactive)
24 | N#Cc1cccc(CN2CCC3=C(C2)C(=O)N(Cc2ccc(Cl)cc2)C2=NCCCN23)c1 | 50.5% (inactive)
25 | CCN(CC)c1cn(-c2ccc(S(N)(=O)=O)cc2)nn1 | 98.3% (inactive)
26 | CCCCCc1ccc(S(=O)(=O)Nc2cccc(-c3csc(NC(=O)CCCCCN4CCN(C)CC4)n3)c2)cc1 | 72.2% (inactive)
27 | CCCCCc1ccc(S(=O)(=O)Nc2cc(-c3csc(NC(=O)CN4CCN(C)CC4)n3)ccc2OC)cc1 | -30.3% (active)
28 | COc1ccccc1NCc1cccn1Cc1ccc(F)cc1 | 105% (inactive)
29 | CC(=O)c1cc(C(=O)c2ccc(Br)cc2)n2cc(C)cc(C)c12 | 95.9% (inactive)
30 | O=C1Nc2ccccc2/C1=C/c1ccc(COCC2CO2)n1-c1ccc(O)cc1 (stereo unspecified) | 104% (inactive)
31 | C/C(=N\O)[C@H]1C[C@]23CC[C@]4(C)[C@H](CC[C@@H]5[C@@]6(C)CC/C(=N/O)C(C)(C)[C@@H]6CC[C@]54C)[C@H]2[C@H](C)C1(C)OC3 | 104% (inactive)
32 | NC(N)=Nc1ccc(Oc2cccc(Oc3ccc(Cl)c(C(F)(F)F)c3)c2)cn1 | 79.8% (inactive)
33 | COc1ccc([C@@H]2c3[nH]c4ccccc4c3C[C@H]3C(=O)N(C4CCN(CC5CCCCC5)CC4)CC(=O)N23)c(OC)c1 | 68.9% (inactive)
34 | COc1ccc(C2CC(c3ccc(Nc4nc(NCCO)nc(N5CCOCC5)n4)cc3)=Nc3c(N)nc(N)nc3N2)cc1 (stereo unspecified) | 91.6% (inactive)
35 | Cc1ccc2c(c1)Oc1nc(N)c(C#N)c(N)c1C2Sc1ccc(F)cc1 (stereo unspecified) | -38.1% (active)
36 | O=C(CCn1c[n+](CC(=O)c2ccc(-c3ccccc3)cc2)c2ccccc21)Nc1cccc2cccnc12 | 62.8% (inactive)
37 | O=S(=O)(NCCNc1nccc(-n2cnc3ccccc32)n1)c1ccc(Cl)cc1 | 88.1% (inactive)
38 | O=C1CCCc2nc(Nc3ccc(S(=O)(=O)Nc4ccc([N+](=O)[O-])cc4)cc3)ncc21 | 98.4% (inactive)

The compounds below were run on NCI/ADR-RES ovarian in the same assay as above. Settings: 10 µM unless noted.

Row | SMILES | growth
39 | Cc1nn(-c2ccccc2)c2ncnc(N/N=C/c3cccc(O)c3)c12 | 23.3% (inactive)
40 | C=C1CC[C@@H]2[C@]3(C)COC(c4ccccc4)O[C@@H]3CC[C@@]2(C)[C@@H]1C/C=C1/C(=O)OC[C@H]1O (stereo partly specified) | 57% (inactive)
41 | CN(C)CCNC(=O)c1ccc(-c2nc3ccc4[nH]ncc4c3c3c2CCC3)cc1 | 81.3% (inactive)
42 | Fc1ccc(-c2cc3nc(C(Cl)Cl)nc(-c4ccc(F)cc4)n3n2)cc1 | 19.4% (inactive)
43 | C=C(C=O)[C@@H]1CC[C@]2(C)[C@H](C(=O)C=C3[C@H]4C[C@](C)(C(=O)OC)CC[C@]4(C)CC[C@]32C)[C@@]1(C)CCC#N | -24.3% (active)
44 | CCc1ccc(SC2c3ccc(N(CC)CC)cc3Oc3nc(N)c(C#N)c(N)c32)cc1 (stereo unspecified) | 5.13% (active)
45 | CCOC(=O)C1=NNC(c2ccc(Cl)cc2)C1C(=O)N1C(=S)NC(=O)C1CC(C)C (stereo unspecified) | 99.9% (inactive)
46 | C#CCn1cccc1CNc1ccc(OC)cc1 | -53.1% (active)
47 | NC(N)=Nc1ccc(Oc2cccc(NC(N)=Nc3ccc(Br)cc3)c2)cn1 | 100% (inactive)
48 | CC1(C)CC[C@]2(CN)CC[C@]3(C)C(=CC[C@@H]4[C@@]5(C)CCCNC(C)(C)[C@@H]5CC[C@]43C)[C@H]2C1 | 105% (inactive)
49 | O=C1C(c2ccccc2)=C(N2CCc3ccccc32)OC1(Cl)Cl | 86.7% (inactive)
50 | CC(=O)c1nnn(-c2c(C(=O)n3nc(C)cc3C)sc(=S)n2-c2ccccc2)c1C | 111% (inactive)
51 | COC(=O)C1(C)CCC[C@]2(C)[C@H]3C[C@H]4C(C(C)C)=C[C@]3(CC[C@@H]12)[C@H]1[C@@H]4[C@@H](OC(=O)c2ccco2)CC[C@@H]1OC(=O)c1ccco1 (stereo partly specified) | 107% (inactive)
52 | CC(=O)N1C(=S)NC(=O)C1CC(C)C (stereo unspecified) | 105% (inactive)
53 | C#Cc1ccc(C(=O)NCc2ccc(/C=C/C(=O)c3nccn3C)cc2)cc1 | 9.5% (active)
54 | Cn1ccnc1C(=O)/C=C/c1ccc(NC(=O)c2ccc(F)cc2)cc1 | 27.5% (inactive)
55 | O=C(O)c1ccc(-n2cc(CNc3cccc(Cl)c3)c(-c3ccc(F)cc3)n2)cc1 | 97.9% (inactive)
56 | CCC1=Cc2cc(OC)ccc2OC12C=Cc1cc(OC)ccc1O2 (stereo unspecified) | 11.7% (inactive)
57 | CCO/C=N/C1=C(C#N)C(c2ccc(OC)cc2)c2sc3c(C)cccc3c2O1 (stereo unspecified) | 10.9% (inactive)

Row | SMILES | growth
58 | COc1cccc(O)c1/C=C(/C)c1ccc2c(OC)cccc2[o+]1 | 100% (inactive)
59 | C#CCNC1CCC(c2csc(C#C)n2)=C1C (stereo unspecified) | 33.9% (inactive)
60 | CCO/C=N/C1=C(C#N)C(c2ccc(OC)cc2)c2sc3c(CC)cccc3c2O1 (stereo unspecified) | 10.3% (inactive)
61 | C=CCn1c(SCC(=O)Nc2ccc(C(=O)/C=C/c3ccc(Cl)cc3)cc2)nnc1-c1c[nH]c2ccccc12 | 97.7% (inactive)
62 | N#Cc1cccc(CN2CCC3=C(C2)C(=O)N(Cc2ccc(Cl)cc2)C2=NCCCN23)c1 | 13.4% (inactive)
63 | CCN(CC)c1cn(-c2ccc(S(N)(=O)=O)cc2)nn1 | 109% (inactive)
64 | CCCCCc1ccc(S(=O)(=O)Nc2cccc(-c3csc(NC(=O)CCCCCN4CCN(C)CC4)n3)c2)cc1 | 89.8% (inactive)
65 | CCCCCc1ccc(S(=O)(=O)Nc2cc(-c3csc(NC(=O)CN4CCN(C)CC4)n3)ccc2OC)cc1 | 41.9% (inactive)
66 | COc1ccccc1NCc1cccn1Cc1ccc(F)cc1 | 93.7% (inactive)
67 | CC(=O)c1cc(C(=O)c2ccc(Br)cc2)n2cc(C)cc(C)c12 | 86.3% (inactive)
68 | O=C1Nc2ccccc2/C1=C/c1ccc(COCC2CO2)n1-c1ccc(O)cc1 (stereo unspecified) | 106% (inactive)
69 | C/C(=N\O)[C@H]1C[C@]23CC[C@]4(C)[C@H](CC[C@@H]5[C@@]6(C)CC/C(=N/O)C(C)(C)[C@@H]6CC[C@]54C)[C@H]2[C@H](C)C1(C)OC3 | 113% (inactive)
70 | NC(N)=Nc1ccc(Oc2cccc(Oc3ccc(Cl)c(C(F)(F)F)c3)c2)cn1 | -6.8% (active)
71 | COc1ccc([C@@H]2c3[nH]c4ccccc4c3C[C@H]3C(=O)N(C4CCN(CC5CCCCC5)CC4)CC(=O)N23)c(OC)c1 | 76.7% (inactive)
72 | COc1ccc(C2CC(c3ccc(Nc4nc(NCCO)nc(N5CCOCC5)n4)cc3)=Nc3c(N)nc(N)nc3N2)cc1 (stereo unspecified) | 107% (inactive)
73 | Cc1ccc2c(c1)Oc1nc(N)c(C#N)c(N)c1C2Sc1ccc(F)cc1 (stereo unspecified) | -89.4% (active)
74 | O=C(CCn1c[n+](CC(=O)c2ccc(-c3ccccc3)cc2)c2ccccc21)Nc1cccc2cccnc12 | 99.1% (inactive)
75 | O=S(=O)(NCCNc1nccc(-n2cnc3ccccc32)n1)c1ccc(Cl)cc1 | 97.8% (inactive)
76 | O=C1CCCc2nc(Nc3ccc(S(=O)(=O)Nc4ccc([N+](=O)[O-])cc4)cc3)ncc21 | 105% (inactive)
